Data taken from the supplement of paper PMC6555819.

Each sequence was assayed on PPARg DBDmut IVT, anti-PPARg (DBD mutation: PPARg1 K132A/R137A, NR concentration 270 nM) (assay: PBM binding z-score (relative to random genomic background probes); higher = stronger binding; sequences stand for … in GC…GCGATTGACAGCGTAGAATGAAGG).
Method in brief: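 Each nuclear receptor dimer, without ligand, was incubated for 1 h on custom Agilent 4×180K protein-binding microarrays. Binding was detected with antibodies against each partner (one per run), and scanned fluorescence was regression-normalized. The binding z-scores are referenced to random human genomic background probes.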

Sequence | PBM binding z-score
TCTTGTAGATCAAACAGGTTAAGAAAGCCTGAGT | 0.534
GCTAGTTGGTCAGTATAAGGTCACACACCGGTCG | 0.251
ATCTCTAGGTAACAAGTTCAGAGAAAGAGAGGAC | 2.27
TCTATTAGTTGTAGGGCAACCGACGAGTCCGTTT | 1.16
AGAATGAAGTTATACGTAGATCAGGGAAGAAAGT | 0.896
TAGCCTAGGTCATTAGGCCAGTATAGTACGCATC | -0.52
CCTTACGGGTCTCGAGGTTATAGCACGACGAGCG | -0.982
ATACCAAGGTGATCGTAAGGTCGTTGATACTAAC | 0.646
TTACCAAGGTGCAAGGTCGTTGATGCACGCCTTG | -0.179
TCTTATAGGTAAACAGGTGAAAGTCCGTAAGTTA | 1.34
ATACCAAGGTGATCGTGAGGTCCTTGATACTAAC | -0.0653
TCATATAGGTAAAGGTGATAGTCGAACGATATGA | 1.36
AGACAAAGTTCACTAGGTAACGTAAGATTCAGCT | 0.842
GATGCTAGGTCAGGTTGGTCAGCTAACGGGTACG | -0.425
CCTTACTGGTCACGAGGTTATAGCACGACGAGCG | 0.311
TCTTGTAGATCAGCAAGTTAAGAAAGCTGGCCAA | -0.449
TCATATAGGGAAATGCTAGGTGAAAGTCCGATCT | 0.79
GCAAATAGGTAATACAAGGTGAAAGTCCGATTGT | 0.68
GCTTACGGGTCAACGGTTATAGCATGAATAGAAT | 0.764
GCGACTGGGGCATCAGCAGATTACCATAACTTAA | -0.326

Sequence | PBM binding z-score
GCGACTGCGGCAAAGCAGGTTACCATAAGGTTGG | -1.23
GCGACTGGGGCATTAGCAGGTTACCATAACTTAA | -0.476
ATCGCTAGGTAAAGATAGTTCAGTGAATGCAAAT | 0.059
TAGCCTAGGTCAGATCGGGCCAATATACGCTATA | -0.715
CCTACCGGGCCACGAAAGGTCATTGATTCAGTGA | -1.2
CCTTACGGGTCACTGACAGGTTATAGAATTTGGA | 0.387
CCTTACGGGTCACTGACAGATTATAGCATTTGGA | 0.266
TCCCGGAGGACACGAAAGGTCAGAGCTCGACATC | -0.402
TCTCAGAGGACACGAAAGGTCAGAGCTCGACATC | -0.022
CGTCCGAGGTCAGCAGGTCAGTGAAAGCGACGTG | 0.472
AGAATGAGGATATTAAGATCAGGGAATTGCGGTC | 0.486
CCTAGCAGCCCAGGGTCACTCAAGCATTTCGCTT | -1.49
GCTGCTAGGTCAACTGTTGGTCAGCTAAAGCTCG | -0.586
ACTGGCAGGCCAAGGGTCACTCAAGATTAGTCCG | -0.62
CCTCGGAGGACAGAAGGTCGGAGCTGTCCGCTTT | -2.08
TAGCCTAGGTCAGGCGGGCCAGTATAGTGTCGGC | -0.515
AGAATGAGGTTAAGCTCAGGGAAACAGAATACAT | 0.751
CTTCAAAGTTCAACTAAGGTAACGTAAAGCACGC | 1.17
TTACCAAGGTGAAGGTCTTTGATCCCTCTGTAGA | 0.0438
ATCTCTAGGTAAATTTCAGTGAAAGATCGATAGA | 1.58
